The results in this text go back to PubChem BioAssay (NCI).

Among the test systems are SK-MEL-2 melanoma; EKVX NSCLC; SN12C renal; UO-31 renal; TK-10 renal; ACHN renal; CAKI-1 renal; CCRF-CEM leukemia; MOLT-4 leukemia; SR leukemia; RPMI-8226 leukemia; OVCAR-8 ovarian; OVCAR-5 ovarian; IGROV1 ovarian; OVCAR-3 ovarian; NCI/ADR-RES ovarian; OVCAR-4 ovarian; HS 578T breast; SK-OV-3 ovarian.
What all share (assay): NCI-60 one-dose screen, 48 h (100 = growth as untreated, 0 = no growth, -100 = all killed)
What all share (settings): 10 µM unless noted

This is part of a sample that, as a whole, favours compounds with a hit. Of some 83,000 tested, about 20% had one in any assay.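 How to read the values: 0–100, growth inhibition (40 = 60% inhibited); 0, no net growth; -100 to 0, cell death (-40 = 40% of starting cells died; -100 = all dead).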 Values without a mark were called inactive. Activity calls are given as the source filed them. The calls were made as follows: active = growth percent below 10; inactive = the rest.

`CCCCCCCCn1cc(C2=C(c3coc4ccc(OC)cc34)C(=O)NC2=O)c2ccccc21`: the growth in the assay on SK-MEL-2 melanoma was 107%; in the assay with EKVX NSCLC, 102%; with SN12C renal, 102%; in the assay on UO-31 renal, 85.7%; in the assay with TK-10 renal, 97.6%; with ACHN renal, 103%. Also, the growth with CAKI-1 renal was 99.7%; in the assay with CCRF-CEM leukemia, 99%; with MOLT-4 leukemia it was 125%; with SR leukemia, 119%; with RPMI-8226 leukemia it was 119%; in the assay on OVCAR-8 ovarian, 94.2%. Moreover, the growth in the assay on OVCAR-5 ovarian is 90.8%; with IGROV1 ovarian, 104%; in the assay with OVCAR-3 ovarian, 107%; in the assay on NCI/ADR-RES ovarian it was 101%.
With `Cl.[Pt].[c-]1ccccc1-c1ccccn1.c1ccc(P(c2ccccc2)C([PH+](c2ccccc2)c2ccccc2)[PH+](c2ccccc2)c2ccccc2)cc1`, the growth in the assay with SK-MEL-2 melanoma was -2.53% (active); in the assay with EKVX NSCLC it was 10.8%; in the assay with SN12C renal it was 9.75% (active); in the assay on UO-31 renal, -0.14% (active); in the assay on TK-10 renal it was 21.1%; in the assay with ACHN renal it was 4.96% (active). Also, the growth in the assay on CAKI-1 renal was -5.66% (active); in the assay on CCRF-CEM leukemia, 14.5%; in the assay with MOLT-4 leukemia it was 13.8%; with OVCAR-5 ovarian it was 22.7%; in the assay with OVCAR-4 ovarian, 21.3%; in the assay with IGROV1 ovarian, 17.2%. Moreover, the growth in the assay on OVCAR-3 ovarian was 11.6%; with HS 578T breast it was 7.92% (active); with NCI/ADR-RES ovarian, 60.7%.
Take `CC(C)(C)Nc1c(-c2c3ccccc3cc3ccccc23)nc2ccccn12`: the growth is 77.1% in the assay on SK-MEL-2 melanoma; 70.1% in the assay with EKVX NSCLC; 82.3% in the assay on SN12C renal; 49.8% in the assay on UO-31 renal; 76% with TK-10 renal; 77.8% in the assay on ACHN renal. The growth in the assay on CAKI-1 renal was 50.1%; with CCRF-CEM leukemia it was 61.7%; in the assay with MOLT-4 leukemia, 45.5%; in the assay with RPMI-8226 leukemia, 55%; with OVCAR-8 ovarian, 67.2%; with OVCAR-5 ovarian it was 78.5%. Also, the growth in the assay with SK-OV-3 ovarian was 59.6%; in the assay with IGROV1 ovarian, 64.2%; in the assay on OVCAR-3 ovarian it was 72.3%; in the assay on HS 578T breast, 72%; in the assay on NCI/ADR-RES ovarian, 82.9%.
Turning to `COc1ccc(-c2cc(-c3ccc(Nc4nc(Nc5ccccc5)nc(Nc5ccc(Cl)cc5)n4)cc3)nc(N)n2)cc1`, the growth in the assay with SK-MEL-2 melanoma is 70.7%; with EKVX NSCLC it was 58.8%; with SN12C renal, 75%; with UO-31 renal it was 69%; in the assay on TK-10 renal, 98%; with ACHN renal, 74.6%. For the same compound, the growth in the assay with CAKI-1 renal is 75.8%; in the assay with CCRF-CEM leukemia, 27.1%; in the assay on MOLT-4 leukemia it was 28.6%; with RPMI-8226 leukemia, 50.5%; in the assay on OVCAR-8 ovarian it was 79%; in the assay with OVCAR-5 ovarian, 66.5%. The growth is 56.5% in the assay with OVCAR-4 ovarian; 119% in the assay with SK-OV-3 ovarian; 39.2% in the assay with IGROV1 ovarian; 52.6% with OVCAR-3 ovarian; 69.3% in the assay with NCI/ADR-RES ovarian.
Take `O=C(CC12CC3CC(CC(C3)C1)C2)NCCOCCOCCNC(=O)c1cc2c(o1)C(=O)c1ccccc1C2=O`: the growth with SK-MEL-2 melanoma was -42% (active); with EKVX NSCLC it was -66.4% (active); in the assay on SN12C renal, -96.3% (active); in the assay on UO-31 renal, -60.1% (active); in the assay on TK-10 renal, -27.1% (active); with ACHN renal, -74% (active). In addition, the growth in the assay on CAKI-1 renal is -65.8% (active); in the assay with MOLT-4 leukemia, -4.92% (active); in the assay with SR leukemia it was 9.52% (active); with OVCAR-8 ovarian it was -2.31% (active); in the assay on OVCAR-5 ovarian, -96.9% (active); in the assay with OVCAR-4 ovarian, -99.1% (active). The growth was -43.9% (active) in the assay on IGROV1 ovarian, -40.8% (active) in the assay with OVCAR-3 ovarian, -24.6% (active) in the assay with HS 578T breast and -24.6% (active) in the assay with NCI/ADR-RES ovarian.
With `N=C(N)c1ccc(-c2ccc(/C=C/c3ccccc3)s2)cc1`, the growth was 102% in the assay on SK-MEL-2 melanoma; 71.2% in the assay on EKVX NSCLC; -31.8% (active) with SN12C renal; 63.1% in the assay on UO-31 renal; 98.5% in the assay with TK-10 renal; -5.84% (active) with ACHN renal. In addition, the growth in the assay with CAKI-1 renal is 32.5%; in the assay with MOLT-4 leukemia it was -21% (active); in the assay with SR leukemia it was 1.05% (active); with OVCAR-8 ovarian, 8.3% (active); in the assay with OVCAR-5 ovarian, 13.1%; in the assay with OVCAR-4 ovarian, -24.8% (active). In addition, the growth in the assay with IGROV1 ovarian is -62.6% (active); in the assay on OVCAR-3 ovarian, -25.5% (active); in the assay with HS 578T breast, 57.4%; with NCI/ADR-RES ovarian, -12.5% (active).
On to `Cc1c(Cl)cccc1NS(=O)(=O)c1ccccc1`, for which the growth in the assay with SK-MEL-2 melanoma is 132%; in the assay with EKVX NSCLC, 114%; with SN12C renal it was 103%; with UO-31 renal, 90.4%; in the assay on TK-10 renal it was 104%; with ACHN renal, 98.4%. Besides, the growth was 116% with CAKI-1 renal; 124% in the assay with CCRF-CEM leukemia; 102% in the assay with MOLT-4 leukemia; 123% in the assay on RPMI-8226 leukemia; 112% in the assay with OVCAR-8 ovarian; 92% in the assay on OVCAR-5 ovarian. The growth with OVCAR-4 ovarian was 73.3%; with SK-OV-3 ovarian, 105%; in the assay on IGROV1 ovarian, 114%; in the assay on OVCAR-3 ovarian, 100%; with HS 578T breast it was 102%; in the assay with NCI/ADR-RES ovarian it was 104%.
On to `Nc1nc(Nc2ccc(Cl)cc2)nn1S(=O)(=O)c1ccc(-c2ccc(F)cc2)cc1`, for which the growth in the assay with SK-MEL-2 melanoma was 107%; with EKVX NSCLC it was 81.5%; in the assay on SN12C renal it was 83.2%; in the assay with UO-31 renal, 57.2%; in the assay on TK-10 renal, 97.3%; in the assay on ACHN renal it was 81.8%. For the same compound, the growth in the assay on CAKI-1 renal was 59.8%; in the assay with MOLT-4 leukemia, 74.5%; in the assay with SR leukemia, 85.5%; in the assay on OVCAR-5 ovarian, 85.7%; with OVCAR-4 ovarian it was 89.4%; with IGROV1 ovarian, 76.2%. The growth was 92.1% with OVCAR-3 ovarian, 79.6% with HS 578T breast and 83.3% with NCI/ADR-RES ovarian.
Consider `c1ccc2c(c1)ncn2-c1nc2ccccc2n2c1nc1ccccc12`, for which the growth was 104% in the assay with SK-MEL-2 melanoma; 61.8% in the assay on EKVX NSCLC; 85.9% in the assay on SN12C renal; 48% with UO-31 renal; 79.6% in the assay with TK-10 renal; 63.1% in the assay with ACHN renal. In addition, the growth with CAKI-1 renal is 62.3%; in the assay with CCRF-CEM leukemia, 80.6%; with MOLT-4 leukemia, 80.3%; with RPMI-8226 leukemia, 81.7%; in the assay with OVCAR-5 ovarian it was 81%; in the assay on OVCAR-4 ovarian it was 67.9%. In addition, the growth in the assay on SK-OV-3 ovarian was 69.2%; in the assay with IGROV1 ovarian, 51.4%; in the assay with OVCAR-3 ovarian it was 89.6%; with HS 578T breast it was 83.8%; in the assay on NCI/ADR-RES ovarian, 87%.
